Screening data: PubChem, several laboratories
The list is not random: actives were taken first. Their share in the collection is about 2.7%.
KLK7 zymogen act: proKLK7 zymogen activators, primary screen, biochemical, fluorescence intensity | Kallikrein-7 (Homo sapiens), P49862 | hit rate 0.9% among 370,000 | activation, % at 7 µM | purified proKLK7, EDANS-DABCYL substrate fluorescence; 100% is mature enzyme control, 0% vehicle;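 active = activation above the mean of all tested compounds plus 3 SD, computed per campaign excluding outliers beyond control limits, cut at about 13% in these data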
FAS-TE inh: FAS thioesterase domain inhibitors, primary screen, biochemical, fluorescence intensity, uHTS | Fatty acid synthase (Homo sapiens), P49327 | recombinant FAS-TE, OMFH fluorogenic substrate, fluorescence endpoint | inhibition, % at 15 µM | hit rate 0.67% among 360,000 | AID 602261, 2012;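 active = compounds whose normalised, plate-corrected inhibition of enzyme fluorescence in the single-dose primary screen is 50% or more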;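 note: 0% = DMSO with enzyme and 100% = substrate without enzyme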
PfGluPho inh: PfG6PD enzyme inhibitors, primary screen, biochemical, fluorescence intensity, uHTS. PfGluPho enzyme, NADPH resazurin-diaphorase fluorescence. hit rate 0.78% among 350,000. inhibition, % at 20 µM. glucose-6-phosphate dehydrogenase-6-phosphogluconolactonase (Plasmodium falciparum 3D7);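 active = inhibition reaching at least a set limit at 20 µM in the primary screen, cut at about 59% in these data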;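 note: 0% = DMSO wells with substrate and 100% = DMSO wells lacking glucose-6-phosphate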
Neddyl block: inhibitors of cullin neddylation, primary screen, biochemical, TR-FRET, uHTS, NAE and Ubc12; NEDD8-conjugating enzyme Ubc12 (Homo sapiens) + NEDD8-activating enzyme E1 regulatory …; calls only at 25 µM; hit rate 0.58% among 360,000; AID 651699, 2012; in the data active = inhibition above about 36%
FAS-TE inh conf: FAS thioesterase domain inhibitors, confirmation, biochemical, fluorescence intensity, single concentration | hit rate 45% among 2,300 | inhibition, % at 15 µM | recombinant FAS-TE, OMFH fluorogenic substrate | shares compounds with FAS-TE inh;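 active = compounds inhibiting the enzyme by at least 50% at 15 µM in any one of the replicates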;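 note: 0% = enzyme with DMSO only and 100% = wells lacking enzyme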
* = called active by the depositor; i = inactive; nt = no result shown.

SMILES	KLK7 zymogen act	FAS-TE inh	PfGluPho inh	Neddyl block	FAS-TE inh conf
C[C@@H]1CN([C@H](C)CO)C(=O)c2cc(Br)cnc2O[C@H]1CN(C)Cc1ccccc1F	0.1	nt	nt	nt	nt
CCCOc1ccc(NC(=O)CC2C(=O)N(C)C(=S)N2Cc2cccs2)cc1 (stereo not given)	0.6	63.9*	-1.7	i	65.4*
COc1ccc(Br)c(Cn2c(C)c(C(=O)NCc3ccccc3C(F)(F)F)sc2=O)c1	-0.1	29.1	nt	i	nt
COC(=O)CSc1nnc(-c2cc(-c3ccccc3)n[nH]2)n1N	-0.1	nt	nt	nt	nt
COC(=O)c1sc2ccccc2c1NC(=O)c1ccc(S(=O)(=O)N2CCCCC2)cc1	0.1	62.4*	12.2	i	32.5
C[C@@]12C(=O)Nc3cc(F)c(F)cc3C(=O)N1[C@H]1c3ccccc3OC[C@@H]1[C@@H]2c1ccccc1	0.3	75.9*	-15.1	i	44.1*
O=[N+]([O-])c1ccc(S(=O)(=O)Nc2nnc(C3CCCCC3)s2)cc1	0.0	50.3*	-12.9	i	65.2*
Cc1ccc(NC(=O)c2ccc(S(=O)(=O)N3CC(C)CC(C)C3)cc2)cc1S(=O)(=O)N1CCOCC1 (stereo not given)	0.1	50.1*	0.3	i	7.4
COc1ccc(Cl)cc1-c1cc(C(=O)NCc2ccc(C(F)(F)F)cc2)[nH]n1	0.9	56.3*	nt	i	55.5*
O=[N+]([O-])c1ccc(N2CCN(S(=O)(=O)c3ccc4ccccc4c3)CC2)cc1NCC1CCCO1 (stereo not given)	0.8	51.0*	-3.4	i	1.6
COc1ccc(C(C(=O)N(C)C2CCCC2)N(Cc2ccc(F)cc2)C(=O)c2sccc2Cl)cc1OC (stereo not given)	-0.1	nt	nt	nt	nt
O=c1c2ccccc2[nH]c2ccc(F)cc12	-5.8	-0.6	14.0	nt	nt
O=C(Nc1cc([N+](=O)[O-])ccc1Cl)C(Sc1ccccc1)c1ccccc1 (stereo not given)	-0.2	73.2*	15.6	i	67.3*
COc1ccc(-c2nnc(SC)nc2-c2ccc(OC)c([N+](=O)[O-])c2)cc1[N+](=O)[O-]	-0.5	69.2*	42.3	i	-1.0
O=C(CSc1ccc([N+](=O)[O-])cc1)NCC1CCCCC1	0.2	55.2*	18.7	i	61.9*
CCCCCCCC[n+]1cccc2c3ccccc3ccc21	5.8	0.9	19.3	nt	nt
COC(=O)c1cc(F)c(-n2cncn2)c(F)c1	0.3	-5.6	-7.5	i	nt
CC(C)C[C@H]1COc2cccc(F)c2S(=O)(=O)N1Cc1cn(Cc2ccc(Cl)cc2)nn1	0.4	nt	nt	nt	nt
O=C(NNS(=O)(=O)c1ccc([N+](=O)[O-])cc1)c1ccc([N+](=O)[O-])cc1	0.0	73.6*	-10.0	i	77.1*
CCN(CC)C(=O)C1=C(C)N(Cc2ccc(F)cc2)C(=O)C(CC(=O)NC(c2ccccc2)c2ccccc2)C1 (stereo not given)	0.4	54.5*	12.2	i	30.5*
Cc1ccc(S(=O)(=O)N2C[C@H]3[C@H]4C(=O)N(C5CCCCC5)C(=O)[C@H]4CC(=O)[C@H]3[C@@H]2c2cccc3ccccc23)cc1	0.2	97.4*	nt	i	9.6
O=C(Nc1ccccc1)c1ccc(S(=O)(=O)N2CCCC2)cc1	-0.2	-8.3	0.7	i	nt
CCC(C)(C)C1CCC(=NNS(=O)(=O)c2ccc(C)c([N+](=O)[O-])c2)CC1 (stereo not given)	-0.3	72.7*	0.3	i	57.9*
CCN(C(=O)CSc1nnc(-c2cccnc2)n1Cc1ccco1)c1ccccc1	-0.4	nt	nt	nt	nt
O=C(NCc1ccc(F)c(F)c1)C1Cc2c(-c3ccc4c(c3)OCO4)ccnc2O1 (stereo not given)	-1.6	15.4	nt	i	nt
SMILES	KLK7 zymogen act	FAS-TE inh	PfGluPho inh	Neddyl block	FAS-TE inh conf
Cc1ccc2nc(/N=C(\N)NC(=O)N3c4ccccc4Sc4ccccc43)nc(C)c2c1	0.1	55.2*	2.0	i	-4.7
CCCCCCCCN1CCS(=O)(=O)N(Cc2ccc(C)cc2)C(C(=O)OC)C1 (stereo not given)	0.4	nt	nt	nt	nt
FCCCOc1ccc(-c2ccnc(-c3ccccc3)n2)cc1	0.1	53.9*	23.4	i	44.1
CCn1c(/C=N/c2nc3ccccc3n2C)nc2ccccc21	-1.8	-8.4	0.9	i	nt
COC(=O)C1=C(C(=O)OC)[C@@H]2N(Cc3ccccc3)c3ccccc3[C@@]23C[C@@H](C(=O)OC)N(C(=O)CC(C)C)C3=N1	0.1	77.0*	13.2	i	27.6
CCNc1ccc(S(=O)(=O)N(C)C)cc1NCC(=O)Nc1ccccc1F	-0.1	-1.6	7.5	i	nt
COC(=O)CNC(=O)CSc1nnc(-c2ccc(OC)cc2)n1CC(C)C	-0.7	-4.5	-7.0	i	nt
CC1CCN(S(=O)(=O)c2ccc(NC(=O)Cc3ccc(S(=O)(=O)N4CCOCC4)s3)cc2)CC1	-0.3	42.8	20.1	i	nt
Cc1cc(C)c(C)c(S(=O)(=O)ON2C(=O)c3ccccc3C2=O)c1C	-0.7	90.4*	42.3	i	94.9*
COc1ccccc1NNC(=O)c1cc(C(C)(C)C)nn1Cc1ccccc1	0.9	16.3	12.8	i	nt
O=c1c2ccccc2c(/C=N/n2cnnc2)c(O)n1-c1ccccc1	0.9	-9.5	-0.2	i	nt
CC(OC(=O)c1cccc([N+](=O)[O-])c1)C(=O)N1CCc2ccccc21 (stereo not given)	-0.1	77.3*	7.5	i	58.7*
Cn1c(=O)[nH]c2c(Br)nccc21	0.4	nt	nt	nt	nt
CCN(CC)C(=O)C1CCCN(c2ccc([N+](=O)[O-])cc2/C=N/NC(=O)c2cccc(O)c2)C1 (stereo not given)	0.3	66.1*	14.7	i	67.7*
O=C(CN(C(=O)c1ccc(Cl)cc1)C1CCCCC1)Nc1ccc(Cl)c([N+](=O)[O-])c1	0.0	75.5*	-2.6	i	12.1
Cc1ccc(CN2CC(=O)N3[C@H]4c5cc(C)ccc5OC[C@@H]4[C@H](c4ccccc4)[C@]3(C)C2=O)cc1	-0.6	51.9*	17.5	i	9.2
COC(=O)c1ccccc1NC(=S)NC(NC(=O)COc1ccccc1)C(Cl)(Cl)Cl (stereo not given)	-0.7	71.0*	16.1	i	36.5
